Source: PubChem (National Center for Advancing Translational Sciences (NCATS))
GAA glycogen: qHTS Assay for Inhibitors and Activators of Human alpha-Glucosidase Cleavage of Glycogen | Lysosomal alpha-glucosidase (Homo sapiens), P10253 | recombinant GAA, glycogen substrate, Amplex Red glucose oxidase fluorescence | Potency, µM (top dose mostly 76.4 µM), for the others: at the highest dose activity change, negative = inhibition, actives largely listed as inhibitors | 300,000 tested, 0.38% active | AID 2100, 2009;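 also: potency is read from the fitted curve at half-maximal effect; 0% = full enzyme reaction and -100% = no-enzyme basal signal; the screen sought inhibitors and activators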
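Recombinant human alpha-glucosidase (4 nM final) hydrolysed bovine liver glycogen (30 ug) for 40 min at 37 C in pH 5.0 citrate/phosphate with 0.01% Tween-20. Released glucose detected by glucose oxidase/Amplex Red, Ex 573/Em 610 nm. Compounds up to 77 uM; AC50 from Hill fits.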
aGlu spleen mod: qHTS Assay for Inhibitors and Activators of Human alpha-Glucosidase From Spleen Homogenate; 240,000 tested, 0.006% active; Potency, µM (top dose mostly 79.9 µM), for inactives: at the highest dose activity change, negative = inhibition, usual class: inhibitors; Lysosomal alpha-glucosidase (Homo sapiens), P10253; human spleen homogenate, 4-MU-alpha-glucoside fluorescence;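 also: potency is read from the fitted curve at half-maximal effect; 0% = enzyme with vehicle and -100% = no enzyme basal signal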
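Human spleen homogenate (1 ug) with 4-methylumbelliferyl-alpha-D-glucopyranoside (1 mM final) in 50 mM citrate/phosphate pH 5.0, 0.01% Tween-20; 40 min at 37 C. Stopped at pH 10; 4-MU fluorescence Ex 365/Em 440 nm; AC50 by Hill fit.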
GAA inhib: qHTS Assay for Inhibitors of Human alpha-Glucosidase as a Potential Chaperone Treatment of Pompe Disease | Lysosomal alpha-glucosidase (Homo sapiens), P10253 | purified human GAA, 4-MU-alpha-glucoside fluorescence | Potency, µM (doses to about 76.9 µM), for inactives: at the highest dose activity change, negative = inhibition, hits mostly inhibitors | 200,000 tested, 0.005% active | AID 1466, 2008;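 also: potency is read from the fitted curve at half-maximal effect; plate controls were uninhibited enzyme wells for no effect and no-enzyme background for full effect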
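Compounds are titrated up to 77 uM against 4 nM human enzyme. Substrate 4-methylumbelliferyl-alpha-D-pyranoside (400 uM) reacts 20 min at room temperature in pH 5.0 buffer; liberated 4-methylumbelliferone is read at 440 nm.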
N370S GC: qHTS Assay for Inhibitors and Activators of N370S glucocerebrosidase as a Potential Chaperone Treatment of Gaucher Disease. Lysosomal acid glucosylceramidase (Homo sapiens), P04062. N370S GC spleen homogenate, 4MU-glucoside fluorescence. Potency, µM (doses to about 59.4 µM), without a hit: at the highest dose activity change, negative = inhibition, hits mostly inhibitors. 330,000 tested, 0.092% active. AID 2101, 2009;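 also: potency is read from the fitted curve at half-maximal effect; 0% = full enzyme activity and -100% = no enzyme basal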
aGal spleen mod: qHTS Assay for Inhibitors and Activators of Human alpha-Galactosidase From Spleen Homogenate | human spleen homogenate, 4MU-alpha-Gal fluorescence, 40 min | Potency, µM (top dose mostly 80 µM), inactives show top-dose activity change, negative = inhibition, usual class: inhibitors | 240,000 tested, 0.008% active | AID 2107, 2009;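 also: potency is read from the fitted curve at half-maximal effect; 0% = enzyme with vehicle and -100% = no enzyme basal signal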
Target sequence (P06280 32-429 limits assumed): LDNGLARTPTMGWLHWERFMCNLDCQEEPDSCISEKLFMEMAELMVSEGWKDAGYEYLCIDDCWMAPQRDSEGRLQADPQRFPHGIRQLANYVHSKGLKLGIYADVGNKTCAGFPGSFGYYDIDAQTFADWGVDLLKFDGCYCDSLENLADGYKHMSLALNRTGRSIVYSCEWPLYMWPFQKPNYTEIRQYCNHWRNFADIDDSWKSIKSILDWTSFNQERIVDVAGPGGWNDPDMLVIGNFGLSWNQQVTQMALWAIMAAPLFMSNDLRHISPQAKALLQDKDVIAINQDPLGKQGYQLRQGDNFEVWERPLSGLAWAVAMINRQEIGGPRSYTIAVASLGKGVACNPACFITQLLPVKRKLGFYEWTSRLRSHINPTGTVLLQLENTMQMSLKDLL
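Spleen homogenate 1 ug + cpd (titration) + 4-MU-alpha-D-galactopyranoside 1 mM; 37C 40 min; 50 mM citrate/phosphate pH 5.0, 0.01% Tween-20; stop pH 10; fluorescence 365/440; AC50 via Hill.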
GLA inh pH 4.5: qHTS Assay for Inhibitors of Human alpha-Galactosidase at pH 4.5; activity change, negative = inhibition, % at 105 µM; Alpha-galactosidase A (Homo sapiens), P06280; AID 1467, 2008; purified enzyme, 4-MU-alpha-Gal fluorescence, pH 4.5; 230,000 tested, under 10 active;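 also: 0% = full activity with enzyme and -100% = basal without enzyme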
An asterisk follows results filed as active; ? = inconclusive; . = no result given; [ ] = dose if it differs, or a comment. Sampled rows, rich in hits. Any-hit rate of the full collection: about 0.43%. Calls follow the shape of the dose curve; as a rule, active = well fitted curve in the direction sought with a large enough effect; inconclusive = small, poorly fitted or top-dose-only effect, or another doubt; inactive = no such curve, though single readings can be large; an effect the other way counts as inactive or inconclusive.

SMILES | GAA glycogen | aGlu spleen mod | GAA inhib | N370S GC | aGal spleen mod | GLA inh pH 4.5
Cc1c(NCc2cc(Cl)ccc2O)c(=O)n(-c2ccccc2)n1C | 13µM* | -3% | 11% | 0% | -2% | 6
CCOC(=O)c1ccc(NC(=O)c2ccc3c(c2)NC(=O)c2ccccc2S3)cc1 | 10%[76.3 µM] | . | . | . | . | .
O=C(O)CCc1c(C(=O)O)[nH]c2cc(Cl)cc(Cl)c12 | . | -10% | . | -1% | 2% | .
CCN(c1cccc(C)c1)S(=O)(=O)c1nnc(NC(=O)c2ccccc2Cl)s1 | -13%[76.3 µM] | . | . | . | . | .
CC(C)NCC(O)Cn1c2c(c3ccccc31)CCc1c-2cnn1-c1ccccc1 (centres undefined) | 31µM* | -6% | -8% | -12% | 13% | 5
Cc1cc(Nc2ccccc2)n(CCOC(=O)COc2ccccc2)n1 | 32µM* | -4% | ? | 5% | 2% | -6
Nc1ncc(-c2ccccc2)c(-c2ccc(O)cc2O)n1 | 3% | . | . | 14µM* | . | .
COc1cc(-c2nc3ccc(C)cn3c2Nc2ccc3c(c2)OCCO3)ccc1O | 0% | -1% | ? | ? | -1% | -5
Nc1nc(N2CCN(Cc3ccccc3)CC2)n[nH]1 | 5.6µM* | -4% | 7% | -1% | 4% | 8
O=C(c1cccc2ccccc12)N1CCCCC1 | -8%[76.3 µM] | . | . | -2% | . | .
Cc1c(N=Cc2cccs2)c(=O)n(-c2ccccc2)n1C | 25µM* | 8% | -3% | -3% | 12% | -11
